Among the test systems are HCT-15 colon; HT29 colon; SNB-75 CNS; SNB-19 CNS; U251 CNS; PC-3 prostate; SK-MEL-5 melanoma; UACC-62 melanoma; LOX IMVI melanoma; SK-MEL-28 melanoma; SK-MEL-2 melanoma; EKVX NSCLC; SN12C renal; UO-31 renal; ACHN renal; CAKI-1 renal; A498 renal; CCRF-CEM leukemia; MOLT-4 leukemia; TK-10 renal.
What all share (assay): NCI-60 one-dose screen, 48 h (100 = growth as untreated, 0 = no growth, -100 = all killed)
Holding throughout (conditions): 10 µM

The panel holds about 83,000 compounds, 20% with a hit somewhere; the sample as a whole holds those more often.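 Testing used 96-well plates and a 48-hour single-concentration exposure. Example: -40 means 40% of the starting cells died.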 Unmarked numbers belong to inactive results. The source made the active and inactive calls. How the source made its calls: active means growth percent below 10; inactive means the rest.

Regarding `CC(=O)Nc1nc(C)c(C(=O)NNC=O)s1`, the growth in the assay on HCT-15 colon is 99.5%; in the assay with HT29 colon it was 99.8%; in the assay on SNB-75 CNS it was 94.8%; with SNB-19 CNS, 117%; with U251 CNS, 109%; in the assay with PC-3 prostate, 91.6%. The growth in the assay with SK-MEL-5 melanoma was 104%; in the assay on UACC-62 melanoma, 97.1%; with LOX IMVI melanoma, 104%; in the assay with SK-MEL-28 melanoma, 104%; in the assay with SK-MEL-2 melanoma, 62.7%; with EKVX NSCLC it was 101%. In addition, the growth in the assay on SN12C renal is 98.7%; in the assay with UO-31 renal, 100%; in the assay on ACHN renal it was 108%; in the assay on CAKI-1 renal, 109%; in the assay with A498 renal, 104%; in the assay with CCRF-CEM leukemia, 101%. The growth in the assay with MOLT-4 leukemia was 98.1%.
On to `COc1ccc(-c2ccccc2)cc1C(=O)c1ccc(-c2ccccc2)cc1`, for which the growth with HCT-15 colon is 63.1%; in the assay with HT29 colon, 41.8%; in the assay with SNB-75 CNS, 87.5%; in the assay with SNB-19 CNS, 81.3%; with U251 CNS, 77%; in the assay with PC-3 prostate, 71.6%. Also, the growth was 73.1% in the assay on SK-MEL-5 melanoma; 62.2% in the assay on UACC-62 melanoma; 77% with LOX IMVI melanoma; 76.5% in the assay on SK-MEL-28 melanoma; 58.9% with SK-MEL-2 melanoma; 88.8% with EKVX NSCLC. Further, the growth with SN12C renal was 96.6%; in the assay with UO-31 renal, 60.6%; in the assay on TK-10 renal it was 88.3%; in the assay with ACHN renal, 105%; with CAKI-1 renal, 52.2%; in the assay with A498 renal, 93.6%. Also, the growth in the assay with MOLT-4 leukemia was 65.9%.
In the case of `COc1cc(OC)cc(-c2n/c(=C\c3c(O)[nH]c4ccc(OC)cc34)cc3c2=Nc2ccccc2-3)c1`, the growth in the assay on HCT-15 colon is 44.6%; with HT29 colon, 15.6%; in the assay with SNB-75 CNS, 103%; in the assay with SNB-19 CNS, 78%; in the assay on U251 CNS, 19.7%; in the assay on PC-3 prostate it was 94.9%. The growth with SK-MEL-5 melanoma is 94.4%; in the assay with UACC-62 melanoma, 110%; in the assay with LOX IMVI melanoma, 30.4%; in the assay on SK-MEL-28 melanoma it was 102%; in the assay with SK-MEL-2 melanoma, 108%; in the assay on EKVX NSCLC, 96.6%. The growth in the assay on SN12C renal is 107%; in the assay on UO-31 renal, 71.2%; in the assay on TK-10 renal, 125%; in the assay with ACHN renal, 114%; in the assay with CAKI-1 renal, 90.6%; with A498 renal, 90.6%. Besides, the growth with MOLT-4 leukemia was 12.4%.
`O=C(/C=C/c1nnc2n(Cc3ccccc3)c(=O)c3c4c(sc3n12)CCCC4)c1ccccc1`: the growth is 88% in the assay with HCT-15 colon; 106% in the assay on HT29 colon; 116% in the assay with SNB-75 CNS; 99.4% in the assay with SNB-19 CNS; 40.6% in the assay on U251 CNS; 105% in the assay on PC-3 prostate. Besides, the growth was 111% in the assay with SK-MEL-5 melanoma; 99.6% in the assay on UACC-62 melanoma; 84.7% in the assay on LOX IMVI melanoma; 119% in the assay with SK-MEL-28 melanoma; 107% in the assay on SK-MEL-2 melanoma; 92.4% in the assay with EKVX NSCLC. The growth in the assay with SN12C renal is 96.7%; in the assay with UO-31 renal, 80%; with TK-10 renal it was 136%; in the assay on ACHN renal, 125%; with CAKI-1 renal, 44.6%; with A498 renal, 112%. Moreover, in the assay with MOLT-4 leukemia, the growth is -3.6% (active).
For the compound `COc1ccc(Cn2cc3c(c2-c2cc(OC)c(OC)c(OC)c2)CCc2cnoc2-3)cc1[N+](=O)[O-]`, the growth in the assay with HCT-15 colon was 34.2%; in the assay on HT29 colon it was 13.1%; in the assay with SNB-75 CNS it was 18.5%; in the assay on SNB-19 CNS, 43.2%; in the assay with U251 CNS, 39.8%; with PC-3 prostate it was 27.6%. The growth was 16% in the assay on SK-MEL-5 melanoma; 35.4% in the assay with UACC-62 melanoma; 39.6% in the assay with LOX IMVI melanoma; 68.9% in the assay on SK-MEL-28 melanoma; 43.4% with SK-MEL-2 melanoma; 20.4% in the assay on EKVX NSCLC. Further, the growth with SN12C renal is 43.4%; in the assay with UO-31 renal, 36.9%; in the assay on TK-10 renal it was 76.4%; with ACHN renal, 60.4%; with CAKI-1 renal, 16.1%; in the assay on A498 renal it was 45.2%. In addition, the growth with CCRF-CEM leukemia is 22%; with MOLT-4 leukemia, 30%.
As to `Cc1ccc(Cl)cc1Nc1nc(C(F)(F)F)ccc1C(=O)N/N=C/c1c(Cl)cccc1Cl`, the growth is 10.4% in the assay on HCT-15 colon; 16.6% with HT29 colon; 26.1% in the assay with SNB-75 CNS; 10.6% in the assay on SNB-19 CNS; 2.72% (active) in the assay on U251 CNS; -18.2% (active) in the assay on PC-3 prostate. The growth with SK-MEL-5 melanoma was -74.4% (active); in the assay on UACC-62 melanoma it was -17.6% (active); in the assay on LOX IMVI melanoma, -22.3% (active); in the assay on SK-MEL-28 melanoma it was 18.7%; in the assay on SK-MEL-2 melanoma it was 0.639% (active); in the assay with EKVX NSCLC, 4.91% (active). In addition, the growth with SN12C renal is 9.96% (active); in the assay on UO-31 renal it was -23.3% (active); in the assay with ACHN renal it was 0.0524% (active); in the assay on CAKI-1 renal it was -12.5% (active); in the assay on A498 renal it was -13.3% (active); in the assay with CCRF-CEM leukemia it was -21.2% (active). For the same compound, the growth with MOLT-4 leukemia was 8.23% (active).
On to `Cn1cnc([N+](=O)[O-])c1Sc1nnc(-c2ccccc2)c(-c2ccccc2)n1`, for which the growth in the assay on HCT-15 colon was 56%; in the assay with HT29 colon, 74.8%; with SNB-75 CNS, 100%; in the assay on SNB-19 CNS it was 109%; in the assay on U251 CNS it was 77.7%; with PC-3 prostate it was 95.5%. Also, the growth in the assay on SK-MEL-5 melanoma is 106%; with UACC-62 melanoma it was 64.3%; in the assay on LOX IMVI melanoma, 67.8%; in the assay with SK-MEL-28 melanoma, 76%; in the assay on SK-MEL-2 melanoma, 73%; in the assay with EKVX NSCLC, 119%. Moreover, the growth is 72.2% in the assay with SN12C renal; 55.3% in the assay with UO-31 renal; 48.1% in the assay on TK-10 renal; 65.9% with ACHN renal; -7.14% (active) in the assay with CAKI-1 renal; 97.9% in the assay on A498 renal. Further, the growth was 8.92% (active) in the assay on CCRF-CEM leukemia and 41% in the assay on MOLT-4 leukemia.

(Values after PubChem BioAssay (NCI).)
